The list is not random: actives were taken first. Their share in the collection is about 9%.
HPGD inh – blocks human HPGD enzyme activity. Potency, µM, inactives show at the highest dose activity change, negative = inhibition, hits mostly inhibitors. 150,000 compounds, 4.3% hits. purified HPGD, NADH fluorescence kinetic, PGE2 substrate. AID 894. P15428; further: potency means the concentration at half of the fitted maximal effect
Target sequence (P15428 whole entry, looked up): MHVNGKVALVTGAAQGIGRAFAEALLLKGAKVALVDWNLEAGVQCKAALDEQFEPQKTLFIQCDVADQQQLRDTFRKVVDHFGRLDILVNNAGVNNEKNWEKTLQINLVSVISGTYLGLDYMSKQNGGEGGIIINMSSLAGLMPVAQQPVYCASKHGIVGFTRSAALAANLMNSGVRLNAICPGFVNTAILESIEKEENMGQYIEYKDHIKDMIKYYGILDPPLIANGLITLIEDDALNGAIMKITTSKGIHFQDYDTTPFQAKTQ
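NADH formation kinetics: reaction with 30 uM PGE2 and 1 mM NAD+ (final), 20 nM enzyme, Tris-HCl pH 8 with Tween 20, after 15 min compound preincubation at room temperature. Fluorescence change, last versus first of five reads.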
IMPase inh – membrane-permeable compound that blocks inositol monophosphatase | P97697 | CHO-M1 cells, IP1 accumulation, HTRF TR-FRET ratio | inhibition (IP1 accumulation), % at 46.1 µM | 120,000 tested, under 10 active | AID 901; active means well fitted curve in the direction sought with a large enough effect in the signal ratio, not every such curve was filed as active; inconclusive means small, poorly fitted or top-dose-only effect, or a change in a side signal; inactive means no such curve, though single readings can be large or run the other way; the % refers to the signal ratio;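 further: cells stimulated with carbachol in lithium chloride buffer; plate controls were DMSO basal wells for no effect and reference inhibitor wells for full effect; higher means more IMPase inhibition seen as more IP1 and lower FRET ratio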
Target sequence (P97697 whole entry, looked up): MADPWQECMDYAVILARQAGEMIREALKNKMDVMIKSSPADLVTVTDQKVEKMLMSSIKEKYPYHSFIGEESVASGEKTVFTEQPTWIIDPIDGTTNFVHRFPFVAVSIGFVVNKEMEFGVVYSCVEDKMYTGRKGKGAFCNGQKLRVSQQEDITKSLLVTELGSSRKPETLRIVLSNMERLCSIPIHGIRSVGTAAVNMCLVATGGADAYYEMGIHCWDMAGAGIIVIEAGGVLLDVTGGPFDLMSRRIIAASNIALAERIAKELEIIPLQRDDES
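The IP-One HTRF competitive assay in carbachol-stimulated CHO-M1 cells quantifies cellular IP1. Compounds spanned up to 46 uM final, and activity is expressed as AC50 from concentration-response fits of the ratio and donor data.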
ALDH1A1 block – blocks purified human ALDH1A1 activity | P00352 | Purified ALDH1A1, NADH fluorescence, propionaldehyde substrate | Potency, µM (highest dose often 75.3 µM), inactives show at the highest dose activity, negative = inhibition, actives largely listed as inhibitors | 220,000 compounds, 7.3% hits;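 further: potency means the concentration at half of the fitted maximal effect; plate controls were no enzyme wells and a reference inhibitor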
* marks the source's active call; other numbers are inactive results; ? = inconclusive; / = no result shown; [ ] = remark or other dose. Unless noted, the call rests on the fitted dose curve; in most records, active means well fitted inhibition curve with a large enough effect (not every such curve was filed as active); inconclusive means small, poorly fitted or top-dose-only effect, or another doubt; inactive means no such curve, though single readings can be large or run the other way. Unless noted, on the % scale 0 is the no-effect control and ±100 the full control effect.

SMILES | HPGD inh | IMPase inh | ALDH1A1 block
COc1ccc(-n2nc(C(=O)NCC(=O)NCC3CCCO3)c3ccccc3c2=O)cc1Cl (stereo not given) | -14% | -2 | -1%
CCOC(=O)N1CCN(CC(=O)Nc2ccc(Oc3ccccc3)cc2)CC1 | -3% | 5 | 25µM*
Cc1ccc(O)c(C(=O)c2cnn(-c3ccccc3)c2)c1 | 3.5µM* | 3 | -5%
COc1cccc(OC)c1C(=O)NC(=S)Nc1cc(-c2nc3ccccc3[nH]2)ccc1Cl | -18% | 1 | 22µM*
Cc1occc1C(=O)NNC(=S)Nc1cccc([N+](=O)[O-])c1 | / | -16 | 12%
O=C1CN(C(=O)c2ccc(Br)o2)C(c2ccccc2)c2cc(Cl)ccc2N1 (stereo not given) | -16% | 8 | -18%
COc1ccc(OCCSc2ncn[nH]2)cc1 | -5% | 1 | 9%
Nc1ccccc1SCC(=O)Nc1nccs1 | / | / | 1%
CCOc1ccc(-c2nnc3sc(COc4ccccc4)nn23)cc1 | -5% | ? | 6%
CCC1OC(=O)C(C)[C@@H](O[C@H]2C[C@@](C)(OC)C(O)C(C)O2)C(C)[C@@H](O[C@@H]2OC(C)CC(N(C)C)C2O)[C@](C)(O)CC(C)/C(=N\OCOCCOC)[C@H](C)C(O)[C@]1(C)O (stereo not given in full) | -2% | / | -1%
O=C1C(=O)N(CCN2CCOCC2)C(c2ccccn2)/C1=C(/O)c1ccccc1 (stereo not given) | -20% | -8 | 3.5µM*
CCn1c(C)cc(/C=C2/SC(=S)N(CC(=O)O)C2=O)c1C | / | / | 12%
O=C(CCc1nnc(-c2ccccc2)o1)NC1CCCCC1 | / | / | 1%
CCCCNC(=O)C1CC(c2c(Cl)cccc2Cl)=NO1 (stereo not given) | -22% | 3 | -5%
CCCCOC1(c2ccccc2)NC(=S)NN=C1c1ccccc1 (stereo not given) | -5% | -6 | 0.56µM*
CCCCOC(=O)C1=C(C)NC2(O)c3ccccc3C(=O)C12O (stereo not given) | -9% | 4 | 8.9µM*
COc1ccc(/C=C(\NC(=O)c2ccc(C)cc2)C(=O)NCC2CCCO2)cc1 (stereo not given) | / | / | -1%
CC(=O)N1N=C(c2cccs2)CC1c1ccc(C)o1 (stereo not given) | / | / | 4%
C/C(=N\NC(=O)CCC(=O)Nc1ccc(C)c(C)c1)c1cccs1 | / | / | 2%
O=C(CSc1ccc(-c2ccco2)nn1)NCc1ccc(F)cc1 | -14% | ? | ?
CCC(=O)NC(=S)Nc1cccc(NC(=O)c2ccc(Cl)cc2Cl)c1 | -17% | 1 | ?
COc1cccc2cc(C(=O)NCc3ccco3)c(=O)oc12 | -26% | / | ?
Cn1nc(-c2ccc(N3CCCCC3)c(NC(=O)c3ccco3)c2)c2ccccc2c1=O | -29% | 17 | 32µM*
CCOc1ccccc1C(=O)N[C@H](C(=O)OCc1cc([N+](=O)[O-])cc2c1OCOC2)C(C)C | -7% | -2 | -16%
COc1cc(CNCc2cccnc2)ccc1OCC(=O)NC1CCCCC1 | / | / | -6%
SMILES | HPGD inh | IMPase inh | ALDH1A1 block
COc1cc(C(c2c(C)[nH][nH]c2=O)c2c(C)[nH][nH]c2=O)ccc1OS(=O)(=O)c1ccc(C)cc1 | -5% | 3 | -5%
CN(C)Cc1ccccc1-c1ccc2ncnc(NC3CC3)c2c1 | -28% | / | -4%
O=C(CCN1CCCCC1)c1ccccc1 | -21% | -4 | 1.1µM*
CN(C)c1ncnc2ccc(-c3ccoc3)cc12 | / | / | 28µM*
CCC1=C(C[C@H]2NCCc3ccccc32)C[C@@H]2c3cc(OC)c(OC)cc3CCN2C1 | -9% | / | 12%[13.5 µM]
COc1ccc(C(=O)NNC(=O)c2ccccc2[N+](=O)[O-])cc1 | 1% | / | 8%
CCN(CC(=O)Nc1c(C(=O)OC)[nH]c2ccc(C)cc12)c1ccc2c(c1)OCO2 | / | 14 | 14µM*
Nc1c(C(=O)NCc2ccco2)nnn1Cc1ccccc1 | -6% | 5 | -3%
COC(=O)c1cc2c(C)cc3ccc(C)cn3c-2c1C(=O)OC | -20% | -26 | 25µM*
Cc1c(C(=O)O)cccc1-c1ccc(/C=C2/NC(=O)N(c3ccccc3)C2=O)o1 | / | / | 5.6µM*
CN(C)c1ccc(/C=C(\C#N)c2nc(-c3ccc(Cl)c(Cl)c3)cs2)cc1 | / | -8 | /
Cc1ccc(NC(=O)c2nsc(Cl)c2Cl)cc1 | / | / | -8%
CCOc1[nH]n(-c2ccccc2)c(=O)c1C=NCc1cccnc1 | / | / | -2%
Clc1ccc(CCNC(c2ccc(Cl)cc2)c2nnc(-c3ccccc3)o2)cc1 (stereo not given) | / | 6 | /
O=[N+]([O-])c1cccc(NC(=S)NCc2ccncc2)c1 | / | / | 9.5µM*
Cn1c(=O)c2c(-c3ccc(C(C)(C)C)cc3)n(CC3CCCO3)cc2n(C)c1=O (stereo not given) | -19% | 2 | ?
CCOC(=O)C(C)Sc1nc2c(c(=O)[nH]c(=O)n2C)n1CCc1ccccc1 (stereo not given) | -15% | 10 | 13µM*
O=[N+]([O-])c1c(NCCCO)cc(Sc2ccc(Cl)cc2)c2nonc12 | -29% | -7 | 4.5µM*
N#Cc1cc2c(nc1SCC(=O)N1CCCCC1)CCCC2 | -29% | 9 | ?
Cc1ccc(C(=O)CC2(O)C(=O)N(Cc3ccccc3)c3ccccc32)c(C)c1 (stereo not given) | / | 8 | /
Cc1ccc(C)c(NC(=O)/C(C#N)=C/c2ccc(Sc3nncn3C)c([N+](=O)[O-])c2)c1 | -10% | / | -8%
COc1ccc2c(c1)C=C(C(=O)OCc1cccnc1)CO2 | / | / | 8.9µM*
O=S1(=O)C[C@H]2NC(=S)N(c3ccccc3)[C@H]2C1 | -4% | -2 | 7%
CC(=O)c1c(C)[nH]c(C2=NNC(=NC(C)(C)C)SC2)c1C | / | / | 11µM*
COc1cccc2cc(C(=O)NCc3ccco3)c(=Nc3ccc(C(=O)O)cc3)oc12 | ? | -3 | 16µM*
SMILES | HPGD inh | IMPase inh | ALDH1A1 block
COC(=O)c1ccccc1NC(=S)NC(=O)c1ccccc1C | -15% | 7 | ?
CC(C)c1nn2c(=O)cc(O)nc2s1 | -8% | -2 | -7%
CC(C)(C)C(=O)N1CCC(O)(CS(=O)(=O)c2ccc(Cl)c(Cl)c2)CC1 | / | / | 0%
C/C(CC(=O)NCc1ccco1)=N\NC(=O)COc1ccc(C)cc1 | 2% | 2 | -10%
CCOc1ccc(N2CC(C(=O)Nc3ccc(OC)c(S(=O)(=O)N4CCCCC4)c3)CC2=O)cc1 (stereo not given) | / | / | 9%
COc1ccc(S(=O)(=O)Oc2ccc3c(c2)O/C(=C\c2cccnc2)C3=O)cc1 | 16µM* | -5 | 7.9µM*
Cc1ccc(NCCC(=O)c2cccs2)cc1C | / | / | 1.6µM*
CCN(CC)c1ccc(-n2c(C)c(C(C)=O)c(C(C)=O)c2C)cc1 | -5% | 20 | ?
CCCc1cc(=O)oc2cc(OCC(=O)OC)cc(OCC(=O)OC)c12 | ? | 12 | ?
CN(C)C(CNC(=O)NC1CCCCC1)c1cccnc1 (stereo not given) | -6% | 5 | 16%
Cc1ccc(NCCC(=O)c2ccc(Cl)c(Cl)c2)cc1 | -15% | 1 | 0.79µM*
Cn1nc(SCC(=O)O)sc1=S | 14µM* | -2 | 3%
c1ccc2c(c1)NC1(CCCC1)n1c-2nc2ccccc21 | ? | -7 | ?
CCC(C)c1ccc(NC(=S)Nc2ccc(OC)cc2C)cc1 (stereo not given) | 25µM* | -6 | 0%

High-throughput results from PubChem.
